Experimental data published in PubChem BioAssay (NCATS).
“And” between values parts separate entries of the source, which are not always exact repeats. Identical values can stand only once. Records with an inconclusive call do not appear. For some assays here: Potency and affinity values are given separately. The source made the active and inactive calls. Unless noted, the rule behind the calls is not given here.

Columns and labels:
[1] = Ebola virus entry assay, green fluorescence channel
[2] = Ebola virus entry assay, blue channel fluorescence
[3] = Ebola virus entry assay, green channel fluorescence
[4] = Ebola virus entry assay, reporter ratio channel; Channel type: primary
[5] = Ebola virus entry assay, blue channel (ratio component)
[6] = Immunotoxin (HA22) sensitization/mitigation study. Vehicle arm (PBS) (AID 1159510); note: potency is the fitted concentration of half-maximal effect
[7] = Immunotoxin (SS1P) sensitization/mitigation study. Vehicle arm (DMEM) (AID 1159513)
[8] = qHTS assay for measurement of the activity of small molecule inhibitors on Zika virus induced Caspase-3 activity in human iPSC derived neural progenitor cells (hNPCs) (AID 1224857; active = well fitted curve in the direction sought with a large enough effect; an effect the other way counts as inactive or inconclusive; note: % of control where 0% means no effect; nearly all actives have a fitted effect of over 65% in size)
Procedure, shortened: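 Pretreat hNPCs with compound 1 h; infect ZIKV 2 FFU/cell; 6 h 37 C, 5% CO2; Caspase-Glo 3/7, 30 min RT; luminescence; normalize to no-virus and virus-only wells.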

[9] = qHTS assay for cell viability of HEK293 cells (AID 743288; active = well fitted curve in the direction sought with a large enough effect; an effect the other way counts as inactive or inconclusive; note: % is set by controls: 0 for no effect and ±100 for the full control effect; nearly all actives have a fitted effect of over 50% in size); settings: ATP luminescence (CellTiter-Glo), 18 h; max response: stronger effect = lower value
Procedure, shortened: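 Environmental chemicals tested in qHTS format against parental HEK293 cells; 18 h treatment, 37 C; read-out ATP luminescence (CellTiter-Glo), 30 min RT development.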

[10] = qHTS assay for cell viability of the p53RE-bla HCT-116 cell line (AID 743292; active = well fitted curve in the direction sought with a large enough effect; an effect the other way counts as inactive or inconclusive; note: % is set by controls: 0 for no effect and ±100 for the full control effect; nearly all actives have a fitted effect of over 55% in size)
Procedure, shortened: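 ATP-based luminescence, 16 h compound exposure at 37 C, p53RE-bla HCT-116 cells at 4,000/well.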

[11] = Ebola virus entry assay, ratio channel
[12] = qHTS profiling of the MIPE4 collection as inhibitors of Plasmodium falciparum (3D7) proliferation (AID 743344);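 note: scaled between DMSO vehicle wells and 0.29 µM artemisinin as full inhibition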; settings: P. falciparum 3D7 in erythrocytes, SYBR Green DNA fluorescence, 72 h; at 28.5 µM (top of the series)
Procedure, shortened: (§1)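 Erythrocytes infected with P. falciparum (0.3% parasitemia, 2.5% hematocrit) incubated with compounds 72 h at 37 C, 5% CO2. Lysis with saponin/Triton buffer containing SYBR Green I, overnight at room temperature in the dark; DNA fluorescence (485/535 nm) normalised to 0.29 uM artemisinin and DMSO.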

[13] = qHTS profiling of the MIPE4 collection as inhibitors of Plasmodium falciparum (DD2) proliferation (AID 743345); settings: P. falciparum Dd2 in erythrocytes, SYBR Green DNA, 72 h; at 28.5 µM (top of the series)
Procedure, shortened: as §1

[14] = qHTS profiling of the MIPE4 collection as inhibitors of Plasmodium falciparum (DD2) proliferation (Rep 2) (AID 743346); settings: P. falciparum Dd2 in erythrocytes, SYBR Green DNA, 72 h; at 28.5 µM (top of the series)
Procedure, shortened: as §1

[15] = qHTS profiling of the MIPE4 collection as inhibitors of Plasmodium falciparum (HB3) proliferation (AID 743347);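 note: plate controls were DMSO vehicle wells for no effect and artemisinin wells for full effect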; settings: P. falciparum HB3 in erythrocytes, SYBR Green DNA, 72 h; at 28.5 µM (top of the series)
Procedure, shortened: as §1

[16] = High-throughput drug toxicity screening in the BPDCN cell line Gen2.2 (AID 1224824); settings: Gen2.2 BPDCN cells; at 45.8 µM (top of the series);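 note: cells exposed to compounds for 48 h before reading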
Procedure, shortened: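 CellTiter-Glo luminescence after 48 h compound exposure of Gen2.2 cells; percent activity set with DMSO as 100% and bortezomib (9.2 uM final) as 0%. Cells seeded at 500 per well, RPMI + 10% FBS, 37 °C.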

[17] = High-throughput drug toxicity screening in the BPDCN cell line Cal-1 (AID 1224825); settings: Cal-1 BPDCN cell viability, qHTS; at 45.8 µM (top of the series)
Procedure, shortened: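 Cal-1 cells, 500 per well in phenol-red-free RPMI with 10% FBS, exposed to compounds for 48 hours at 37C, 5% CO2. Viability read by CellTiter-Glo luminescence; percent activity normalized to DMSO (100%) and 9.2 uM bortezomib final (0%).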
Throughout, for efficacy: 0% is about no effect.

NC(=O)c1ncn([C@@H]2O[C@H](CO)[C@@H](O)[C@H]2O)c1N
inactive: efficacy [1] -19.4% | outcome [2] | outcome [3] | outcome [4] | outcome [5] | Potency [6] | outcome [7]

CN1C(=O)CN=C(c2ccccc2)c2cc([N+](=O)[O-])ccc21
inactive: efficacy [1] 23.9% | outcome [2] | outcome [3] | outcome [4] | outcome [5] | Potency [8]

C=CCOC(Cn1ccnc1)c1ccc(Cl)cc1Cl (centres undefined)
active: AC50 [2] 39.8 µM | AC50 [4] 39.8 µM
inactive: max response [9] -18.6% and -17% | outcome [10] | efficacy [1] 85% | outcome [11] | Potency [8]

C[C@H](CN1CCOCC1)C(C(=O)N1CCCC1)(c1ccccc1)c1ccccc1
active: AC50 [2] 35.5 µM | AC50 [4] 44.7 µM
inactive: efficacy [1] 92.9% | outcome [11] | Potency [8]

CCN(CC)C(C)C(=O)c1ccccc1 (centres undefined)
inactive: efficacy [1] 12% | outcome [2] | outcome [3] | outcome [4] | outcome [5] | Potency [8]

CCCCCCCCCCCC[N+](C)(C)CCOc1ccccc1
active: AC50 [2] 39.8 µM | AC50 [11] 25.1 µM | AC50 [4] 25.1 µM
inactive: outcome [10] | efficacy [1] -194% | Potency [8]

COCC(=O)N(c1c(C)cccc1C)C(C)C(=O)OC (centres undefined)
inactive: max response [9] -7.89% | outcome [10] | efficacy [1] -46.6% | outcome [2] | outcome [3] | outcome [4] | outcome [5] | Potency [8]

c1ccc2c(c1)Sc1ccccc1N2CC1CN2CCC1CC2 (centres undefined)
inactive: efficacy [1] -241% | Potency [8]
active: AC50 [2] 5.01 µM | AC50 [11] 3.98 µM | AC50 [4] 3.98 µM

CCN(CC)Cc1nccn1-c1ccc([N+](=O)[O-])cc1C(=O)c1ccccc1Cl
inactive: efficacy [1] 96.4% | outcome [11] | Potency [8]
active: AC50 [2] 39.8 µM | AC50 [4] 39.8 µM

CCCC[N+]1(C)[C@@H]2CC(OC(=O)[C@H](CO)c3ccccc3)C[C@H]1[C@@H]1O[C@@H]12 (some centres undefined)
inactive: efficacy [1] -24.1% | outcome [2] | outcome [3] | outcome [4] | outcome [5] | Potency [8]

COP(=S)(OC)Oc1ccc(Sc2ccc(OP(=S)(OC)OC)cc2)cc1
inactive: max response [9] -12.2% | outcome [10] | efficacy [1] 20.5% | outcome [2] | outcome [3] | outcome [4] | outcome [5] | Potency [8]

Cc1ccc(N=CN(C)C=Nc2ccc(C)cc2C)c(C)c1
inactive: max response [9] -16.1% | outcome [10] | efficacy [1] -16% | outcome [2] | outcome [3] | outcome [4] | outcome [5] | Potency [8]

C[C@]12CCC(=O)C=C1CC[C@@H]1[C@@H]2[C@@H](O)C[C@@]2(C)[C@H]1CC[C@]2(O)C(=O)CO
inactive: efficacy [1] 14.5% | outcome [2] | outcome [3] | outcome [4] | outcome [5] | outcome [7]
active: Potency [6] 0.296 µM

CCOC(=O)c1cncn1C(C)c1ccccc1 (centres undefined)
inactive: efficacy [1] 19.1% | outcome [2] | outcome [3] | outcome [4] | outcome [5] | Potency [8]

C=CCc1cc(OC)c(O)c(C(=O)NCCO)c1
40.8%: parasite growth remaining, % of DMSO control (lower = more inhibition) [13]
inactive: efficacy [1] -21.5%
114%: parasite growth, % of DMSO control [12]
125%: parasite growth, % of control (lower = inhibition) [14]
active: AC50 [2] 12.6 µM | AC50 [11] 22.4 µM | AC50 [4] 22.4 µM
100%: growth, % of control [15]

CCC(=O)C(CCN(C)C)(c1ccccc1)c1ccccc1
inactive: efficacy [1] 68.8% | Potency [8]
active: AC50 [2] 28.2 µM | AC50 [11] 31.6 µM | AC50 [4] 31.6 µM

COc1ccc(C(=O)N2CCCC2=O)cc1
inactive: efficacy [1] -13.7% | outcome [2] | outcome [3] | outcome [4] | outcome [5] | Potency [8]
41.6%: viability (% of control) [17]
46.4%: cell viability, % of control (lower = more cytotoxic) [16]
19.7%: parasite growth remaining, % of DMSO control (lower = more inhibition) [13]
103%: growth, % of control [15]
90.2%: parasite growth, % of DMSO control [12]
128%: parasite growth, % of control (lower = inhibition) [14]

NC(=O)CN1CCCC1=O
inactive: efficacy [1] 23.9% | outcome [2] | outcome [3] | outcome [4] | outcome [5] | Potency [8]

OC[C@@H](O)[C@H](O)[C@H](O)[C@@H](O)CO
inactive: efficacy [1] -17.3% | outcome [2] | outcome [3] | outcome [4] | outcome [5]

O=c1n(Cl)c(=O)n(Cl)c(=O)n1Cl
inactive: max response [9] 2.76% | outcome [10] | efficacy [1] -11.8% | outcome [2] | outcome [3] | outcome [4] | outcome [5] | Potency [8]
